# Laboratory results reported in paper PMC5540273 (PLoS ONE, 2017).
# Assays:
# Conditions in all cases: concentration: 1 μM, replicates: in singlicate; n = 1
# CSK = system: CSK
# CSNK1A1L = system: CSNK1A1L
# CSNK1A1 = system: CSNK1A1
# CSNK1D = system: CSNK1D
# CSNK1E = system: CSNK1E
# CSNK1G1 = system: CSNK1G1
# CSNK1G2 = system: CSNK1G2
# CSNK1G3 = system: CSNK1G3
# CSNK2A1 = system: CSNK2A1
# CSNK2A2 = system: CSNK2A2
# 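Further: KINOMEscan kinase panel screen.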
SMILES,%Inh (CSK) [%],%Inh (CSNK1A1L) [%],%Inh (CSNK1A1) [%],%Inh (CSNK1D) [%],%Inh (CSNK1E) [%],%Inh (CSNK1G1) [%],%Inh (CSNK1G2) [%],%Inh (CSNK1G3) [%],%Inh (CSNK2A1) [%],%Inh (CSNK2A2) [%]
COc1ccc(Nc2nccc(N3CCC(NC(=O)C(C)c4ccc(Cl)cc4)C3)n2)cc1 (stereo not shown) [GSK1379735],0,1,10,0,11,0,0,23,12,14
CNC(=O)c1ccc(C)c(-n2c(C)cc(OCc3ccc(F)cc3F)c(Br)c2=O)c1,0,0,4,0,6,0,0,25,0,0
Cc1cnc(N)c(/C=C/c2cncc(C(=O)NCCc3ccc(Cl)cc3Cl)c2)c1.Cl [GSK190937],0,0,0,34,20,24,2,3,0,0
CSc1ccc(-c2nc3n(c2-c2ccncc2)CCC3)cc1 [SKF-105561],0,5,5,6,7,0,0,1,8,0
NS(=O)(=O)c1cccc(N/C=C2\C(=O)Nc3ccc(S(=O)(=O)Cc4c(Cl)cccc4Cl)cc32)c1 [GSK398099],0,11,0,12,18,12,0,28,0,19
Nc1cccc(-c2ccc3c(N)n[nH]c3c2)n1 [GSK2192730],15,0,77,0,39,4,0,19,27,42
CC(C)c1cc(-c2ccc3c(N)n[nH]c3c2)nc(N)n1 [GSK2250882],0,0,0,0,7,10,0,25,0,10
Cc1ccccc1Cn1ccn2c(=O)cc(N3CCOCC3)nc12 [GSK2269905],0,0,0,4,28,0,0,22,0,0
Cn1cncc1C(=O)NC1CCN(c2ccnc(Nc3ccc(F)cc3)n2)C1 (stereo not shown) [GSK1379717],9,0,0,0,0,0,0,17,0,0
Cc1ccc(NC(=O)c2ccc(Cl)cc2)cc1-c1ccc(C(=O)Nc2ccncc2)cc1 [GSK1398467],0,14,0,18,11,8,9,22,0,0
COc1cccc(NC(=O)Nc2ccc(C)c(-c3ccc(C(=O)Nc4ccncc4)cc3)c2)c1 [GSK1398474],0,0,0,31,42,8,25,34,0,10
CNCc1ccc2nc(NC(=O)c3ccc(C(C)(C)C)cc3)cn2c1,0,0,2,11,3,9,0,87,42,4
Cc1ccc(NC(=O)Nc2ccc(Cl)cc2)cc1-c1ccc(C(=O)Nc2ccncc2)cc1 [GSK1398472],0,1,0,6,26,2,7,36,0,0
COc1ccc(CSc2nnc(-c3ccc4c(c3)CCO4)o2)cc1,0,3,0,0,0,0,0,0,0,0
CS(=O)(=O)CCNCc1nc(-c2ccc3ncnc(Nc4ccc5c(cnn5Cc5ccccc5)c4)c3c2)cs1.Cl.Cl [GW569716],0,0,0,2,21,1,0,3,0,37
O=C1NC(=O)C(c2ccc(Cl)cc2)=C1Nc1cccc(Cl)c1 [SB-317651],0,16,22,0,0,0,0,88,0,0
CC(C)c1ccc(O)cc1Nc1ccnc2ccc(C(F)(F)F)cc12 [GW482059],0,11,0,0,0,0,0,9,7,0

SMILES,%Inh (CSK) [%],%Inh (CSNK1A1L) [%],%Inh (CSNK1A1) [%],%Inh (CSNK1D) [%],%Inh (CSNK1E) [%],%Inh (CSNK1G1) [%],%Inh (CSNK1G2) [%],%Inh (CSNK1G3) [%],%Inh (CSNK2A1) [%],%Inh (CSNK2A2) [%]
CNc1cc(-c2ccc3c(N)n[nH]c3c2)nc(N)n1 [GSK2224810],4,0,8,9,12,7,0,28,19,22
Nc1nccc(-c2c(-c3ccc(F)cc3)ncn2C2CCN(Cc3ccccc3)CC2)n1 [SB-219980],0,49,95.1,94.1,99.4,0,0,0,0,6
COc1cccc(CNC(=O)NC2CCN(c3ccnc(Nc4ccc(F)cc4)n3)C2)c1 (stereo not shown) [GSK1379723],0,21,19,4,11,0,0,16,0,2
CC(=O)c1c(C)c2cnc(Nc3ccc(N4CCNCC4)cn3)nc2n(C2CCCC2)c1=O,0,0,24,8,99.9,0,0,0,0,13
O=C(Nc1n[nH]c2nc(-c3ccco3)c(Br)cc12)C1CCN(Cc2ccccc2)C1.O=C(O)[C@H](O)[C@@H](O)C(=O)O (stereo not shown) [SB-742034],11,8,21,28,0,4,32,0,22,37
Cc1nccc(-c2c(-c3ccc(F)cc3)ncn2CCCN2CCOCC2)n1.Cl [SB-282975],0,21,51,95.6,88,4,6,2,1,9
O=c1cc(N2CCOCC2)nc2n(Cc3cccc(Cl)c3Cl)c3ccccc3n12 [GSK2299009],21,11,0,19,41,8,0,17,11,31
Cc1ccccc1-c1cc(-c2c[nH]nc2-c2ccccn2)ccn1 [GW680061],0,7,12,24,16,2,0,1,13,0
CNc1nc(-c2ccc3c(N)n[nH]c3c2)cc(N2C[C@@H](C(=O)NC3CCCCC3)OC[C@H]2C)n1 [GSK2375584],1,16,66,41,38,2,4,26,1,8
Cc1ccc(-c2nc(Nc3ccncc3)c3ccccc3n2)s1 [GSK189015],0,13,24,33,22,14,12,35,27,30
COc1ccc2cc(-c3nc(-c4ccccc4C(C)C)[nH]c3-c3ccncc3)ccc2c1 [SB-660566],0,20,0,22,34,10,0,0,0,2
O=C(Nc1n[nH]c2cc(-c3ccsc3)ccc12)C1CC1 [SB-732932],0,17,0,0,0,24,0,0,29,52
O=C(Nc1n[nH]c2nc(-c3cccs3)c(Br)cc12)C1CCCC1 [SB-743341],9,13,27,0,0,0,0,0,10,17
CCc1ccc(-c2ccc3c(c2)-c2n[nH]cc2S(=O)(=O)N3C)cc1,0,0,0,32,0,0,0,0,0,0
FC(F)(F)c1ccccc1-c1cc(-c2c[nH]nc2-c2ccccn2)ccn1 [GW679396],0,3,0,36,23,16,0,24,7,17
CNc1nc(-c2ccc3c(N)n[nH]c3c2)cc(N2C[C@@H](C(=O)Nc3ccccc3)CC[C@H]2C)n1 [GSK2298859],0,6,0,15,36,16,0,28,2,3
c1ccc(-c2ccnc3[nH]ccc23)cc1 [SB-693578],0,20,0,1,42,90.3,0,5,0,0
